PrP 5UTR inh: inhibition of PrP 5' UTR reporter expression. cell-based PrP 5' UTR mRNA reporter, plate reader. inhibition, % (concentration not given with the values). 340,000 tested, 0.35% active; in the data active means inhibition above about 52%
SSB-PriA inh: inhibitors of Klebsiella pneumoniae PriA binding to SSB C-terminal tail, primary screen, biochemical, AlphaScreen; PriA–SSB C-terminal tail interaction (Klebsiella pneumoniae); AlphaScreen SSBct-PriA binding, biotinylated peptide; inhibition, % at 33 µM; 430,000 tested, 0.6% active; in the data active means inhibition mostly above about 37%, no sharp cut-off; inactive means mostly below about 20%
RecA splice inh: Mtb RecA intein splicing inhibitors, primary screen, biochemical, fluorescence, HTS. Protein RecA (Mycobacterium tuberculosis (strain ATCC 25618 / H37Rv)), P9WHJ3. 290,000 tested, 0.75% active. cell-free RecA intein splicing. inhibition, % (test concentration not listed); in the data active means inhibition above about 30%
Target sequence (P9WHJ3 whole entry, looked up, canonical isoform): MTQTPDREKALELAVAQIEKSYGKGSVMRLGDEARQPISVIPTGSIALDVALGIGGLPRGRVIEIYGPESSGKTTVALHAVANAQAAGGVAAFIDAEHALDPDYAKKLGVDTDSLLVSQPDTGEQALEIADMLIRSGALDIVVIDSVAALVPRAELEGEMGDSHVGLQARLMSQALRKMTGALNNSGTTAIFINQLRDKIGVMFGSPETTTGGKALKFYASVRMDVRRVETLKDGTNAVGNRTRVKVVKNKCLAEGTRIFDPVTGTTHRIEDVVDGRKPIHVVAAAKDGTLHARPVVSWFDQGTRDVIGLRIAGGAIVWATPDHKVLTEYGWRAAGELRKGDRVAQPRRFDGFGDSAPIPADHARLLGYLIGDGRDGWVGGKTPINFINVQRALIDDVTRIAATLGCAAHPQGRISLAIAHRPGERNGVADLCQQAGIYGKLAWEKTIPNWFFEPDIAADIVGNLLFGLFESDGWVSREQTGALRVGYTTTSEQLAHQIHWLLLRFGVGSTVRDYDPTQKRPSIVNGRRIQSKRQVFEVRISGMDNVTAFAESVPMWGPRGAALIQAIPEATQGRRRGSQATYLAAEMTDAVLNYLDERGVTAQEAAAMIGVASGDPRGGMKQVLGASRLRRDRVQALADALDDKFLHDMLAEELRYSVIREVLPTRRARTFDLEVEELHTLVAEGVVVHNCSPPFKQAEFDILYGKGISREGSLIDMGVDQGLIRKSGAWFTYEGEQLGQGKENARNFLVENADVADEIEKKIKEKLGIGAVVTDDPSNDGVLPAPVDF
PrPC TRFRET: inhibitors of human cell surface prion protein PrPC, primary screen, cell-based, TR-FRET; 370,000 tested, 0.43% active; inhibition, % at 13.8 µM; TR-FRET read-out; in the data active means inhibition above about 24%
PfHsp40 yeast: rescue of yeast from PfHsp40 toxicity, primary screen, S. cerevisiae, ATP luminescence. S. cerevisiae expressing PfHsp40, growth rescue. growth rescue, % at 12.5 µM. 340,000 tested, 0.68% active. AID 504582, 2011; in the data active means growth rescue above about 28%, passing the limit was not always enough;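 further: yeast W303a lacking pdr1 and pdr3 grown in galactose medium; growth measured after three days at 30 °C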
BJeLR viability: MLPCN primary cell-based screen for lethality selective to Ras in HRASV12 cells. BJeLR (HRASV12) viability, CellTiter-Glo ATP luminescence, 48 h. inhibition, % (test concentration not listed). 300,000 tested, 0.17% active. AID 1554, 2009; in the data active means inhibition above about 50%
Hits are given with their value; . = inactive; / = no result given; ! = a repeat was not active. This is a sample that favours compounds with a hit; in the whole collection about 1.9% have one here.

SMILES | PrP 5UTR inh | SSB-PriA inh | RecA splice inh | PrPC TRFRET | PfHsp40 yeast | BJeLR viability
COc1cc2cnncc2cc1OC | . | . | . | . | . | .
COC(C)(CNC(=O)c1cc2ccccc2s1)c1ccccc1F (stereo not drawn) | / | . | / | / | / | /
O=C(NN=Cc1cc2c(cc1Br)OCO2)c1c[nH]c2ccccc12 | / | . | / | / | / | /
O=c1c2c([nH]n1-c1ccccc1)CCSC2 | . | . | 62.9 | . | . | .
COc1ccc(NC(=O)CN2CCN(CC(=O)Nc3ccc(F)cc3F)CC2)cc1 | . | . | . | . | 44 | .
COc1ccc(OC)c(-c2cc(C3CCN(c4ncccc4[N+](=O)[O-])CC3)[nH]n2)c1 | . | 65 | . | . | . | .
Cc1ccc(S(=O)(=O)N2CCN(S(=O)(=O)c3ccc(C)cc3)C(C)C2)cc1 (stereo not drawn) | / | . | / | / | / | /
O=Cc1cc2ccccc2nc1SCc1ccc(Cl)cc1 | . | . | . | . | . | 63
O=C(c1cccc(F)c1)N1CCN(c2cc(N3CCCCC3)c(F)cc2[N+](=O)[O-])CC1 | . | 41.6 | . | . | . | .
CC1CCC(C(=O)NC(C(=O)NCCN2CCC(C)CC2)C(C)C)CC1 (stereo not drawn) | . | . | . | . | 46.1 | .
CCN(c1ccccc1)S(=O)(=O)c1ccc(Cl)c(NC(=O)COC(=O)c2cc(O)c3ccccc3c2O)c1 | / | / | 80 | / | / | .
CCOC(=O)c1ccc(N2C(=O)CC(N(C)CCc3ccc(OC)c(OC)c3)C2=O)cc1 (stereo not drawn) | . | . | . | . | 557.8 | .
COc1ccc(Nc2ccc(S(=O)(=O)N3CCCCC3)cc2[N+](=O)[O-])cc1OC | . | 69.8 | . | . | . | .
CN1C2CCC1/C(=C\c1ccc(F)cc1)C(=O)/C2=C/c1ccc(F)cc1 | . | . | . | . | . | .
CC(=O)N1CCC(c2ccccc2)CC1 | / | . | / | / | / | /
CC(CCc1ccccc1)NC(=O)Cc1csc(Nc2ccccc2)n1 (stereo not drawn) | / | . | / | / | / | /
O=[N+]([O-])c1cc(CN2CCOCC2)c2cccnc2c1O | / | 92 | / | / | / | /
O=C(CSc1nc2ccccc2c(=O)n1-c1ccccc1)N1CCc2ccccc2C1 | . | . | . | . | . | .
COc1cc(C2NC(=O)C(C#N)=C(Nc3cccc(C)c3)S2)ccc1O (stereo not drawn) | . | . | 87.0 | . | . | .
O=C(NNc1nc2cc3c(cc2s1)OCO3)c1cccc(F)c1 | . | . | . | . | 40 | .
CC(=O)Nc1ccc(N=Nc2ccccc2)cc1 | . | . | . | . | . | .
COC(=O)c1ccccc1Sc1ncnc2onc(C)c12 | . | . | 46 | . | . | .
O=C(NCc1ccco1)c1cccc(NC(=O)c2ccco2)c1 | . | . | . | . | . | .
CC(=O)C(Sc1ncnc2c1nnn2-c1ccc(F)cc1)C(=O)N(C)C (stereo not drawn) | / | . | 40 | . | / | .
COc1ccc(-c2noc(CSc3nc4ccsc4c(=O)[nH]3)n2)cc1OC | / | . | / | / | / | /
SMILES | PrP 5UTR inh | SSB-PriA inh | RecA splice inh | PrPC TRFRET | PfHsp40 yeast | BJeLR viability
CCOC(=O)c1c(C)oc2c1c1c(c3ccccc32)OCN(Cc2ccccn2)C1 | . | 57 | . | . | . | .
O=C(O)/C=C/C(=O)c1ccc2c(c1)CCc1ccccc1-2 | . | . | . | . | 429.6 | .
COc1cc2c(cc1OC)C1(NCC2)C(=O)Nc2ccccc21 (stereo not drawn) | . | . | . | . | . | .
Cc1ccc2[nH]c(-c3cccc(N)c3)cc2c1 | . | 39.2 | . | . | . | .
CCN1CCN(C(c2cccs2)C(C)NC(=O)c2ccc(C(C)(C)C)cc2)CC1 (stereo not drawn) | / | . | / | / | / | /
COP(=O)(OC)c1nc(-c2cccc3ccccc23)oc1N1CCCCC1 | . | . | . | . | . | .
CC(C)(C)NC(=O)C(=O)NCC(c1ccco1)N1CCc2ccccc2C1 (stereo not drawn) | / | . | / | / | / | /
COCCN1CCCc2ccc(N)cc21 | / | 79 | / | / | / | /
O=C(/C=C/c1cccc(C(F)(F)F)c1)Nc1cccc(C(F)(F)F)c1 | . | . | . | . | 83.0 | .
O=C(/C=C/c1ccc(Br)o1)/C=C/c1ccc(Br)o1 | / | 39.0 | / | / | / | /
CCCN1CCCc2cc(CCNS(=O)(=O)CC(C)C)ccc21 | / | 74 | / | / | / | /
CC(C)(C)c1nnc(N/N=C/c2cc(Br)ccc2O)n(N)c1=O | . | / | . | . | . | 85
COC(=O)NN=Cc1c(C)cc(C)cc1C | / | . | / | / | / | /
CCc1cc(=O)[nH]c(-n2[nH]c(-c3ccccc3)cc2=O)n1 | . | . | . | . | . | .
O=C(c1ccc(F)cc1)N1CCCC(c2nnc(Cc3ccc(F)cc3)o2)C1 (stereo not drawn) | / | . | / | / | / | /
Cc1cc(C)n(CCN(C(=O)c2ccco2)c2nc3c(C)cc(Cl)cc3s2)n1 | / | . | / | / | / | /
O=C(COc1ccc(Cl)cc1)NCCOc1cccc(C(F)(F)F)c1 | / | . | / | / | / | /
Cc1cc(C)n(CC(=O)Nc2cccc(Cl)c2C)c(=O)c1-c1nc(-c2ccccc2)no1 | / | . | / | / | / | /
Cn1c2ccccc2c2cc(C(=O)NNC(=O)CCl)sc21 | . | . | 33 | . | . | .
C=CCSc1cccc2cccnc12 | / | 125 | / | / | / | /
O=C(OC(c1ccccc1)c1nccc2ccccc12)c1cc([N+](=O)[O-])cc([N+](=O)[O-])c1 (stereo not drawn) | . | 51.7 | . | . | . | .
O=C(Nc1nc2ccc(Br)cc2s1)c1ccccc1Oc1ccccc1 | / | . | / | / | / | /
O=Cc1cc2ccccc2nc1SCc1ccc(Cl)c(Cl)c1 | . | . | . | . | . | 55
CCCCC(=O)NN=Cc1ccc(Sc2cccc3cccnc23)o1 | / | 100.4 | / | / | / | /
COCCN1CCCc2ccc(NC(=O)c3cc(C)cc(C)c3)cc21 | / | 62 | / | / | / | /
SMILES | PrP 5UTR inh | SSB-PriA inh | RecA splice inh | PrPC TRFRET | PfHsp40 yeast | BJeLR viability
COc1ccc(CCC(=O)NC(C)Cc2ccoc2)cc1 (stereo not drawn) | / | . | / | / | / | /
Cc1ccc(C(=O)NN=Cc2ccc([N+](=O)[O-])s2)cc1 | / | . | / | / | / | /
O=C(O)c1ccc(C=NNC(=O)c2cccc3ccccc23)cc1 | . | . | / | . | . | /
c1ccc(Nc2cccc(Nc3ccccc3)c2)cc1 | . | 66 | . | . | 69 | .
COC(=O)c1ccccc1NC(=O)Cn1cccc(-c2nc(-c3ccc(OC)c(OC)c3)no2)c1=O | / | . | / | / | / | /
Cc1ccc(NC2=C(Cl)C(=O)OC2OC(=O)c2ccco2)c(C)c1 (stereo not drawn) | . | . | / | . | . | .
COc1ccc(C(=O)NNC(=O)Cc2ccc([N+](=O)[O-])cc2)cc1 | . | . | . | . | . | .
O=S(=O)(Cc1ccccc1)NCCOc1ccc(F)cc1 | / | . | / | / | / | /
COc1cc(/C=N/NC(=O)CC2(C)OCCCO2)ccc1OCc1ccc(Cl)cc1Cl | . | / | . | . | . | .
COC(=O)c1c(NC(=O)CC2SC(N3CCOCC3)=NC2=O)sc2c1CCC2 (stereo not drawn) | / | . | / | / | / | /
Oc1ccc(-c2nc3ccccc3s2)c(O)c1 | . | . | . | . | 244 | .
O=C(Sc1cccc2cccnc12)c1ccc(F)cc1 | / | / | / | 28 | / | /
Fc1ccccc1-c1csc(-c2cccnc2)n1 | . | . | / | . | . | .
